Laboratory results: PubChem BioAssay AID977607 (Broad Institute, 2014)
The whole screen tested about 1,500 compounds, of which about 460 (31%) were called active. Roughly 1% stayed inconclusive and do not appear here. Only a sample is shown. Potency and affinity values are given separately. A number with no mark means an inactive call.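 How the source made its calls: active means curve reaches 40% activation over neutral controls at an AC40 no higher than the top valid tested concentration; inconclusive means no clear call, values can overlap the other calls; inactive means signal moving opposite to the expected increase, and the rest.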

Assay: GLuc-reported insulin release enhancers, glucose-stimulated beta cells – cell-based, INS-1E, Gaussia luciferase, luminescence, cherry-pick, set 2, dose response (AID 977607);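 further: 0% = median of the plate neutral control wells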
Conditions: INS-1E GLuc insulin secretion reporter, 2-3 h, stronger effect = higher value; at 35 µM, 100% = signal doubled over neutral wells unless noted

**Q.** With `CN1CCN(CC(O)COC(c2ccc(Cl)cc2)c2ccc(Cl)cc2)CC1` (configuration not stated) as the molecule, how does the max activation read?
**A.** Its max activation is -16.1% [at 11 µM, 100% = signal doubled over neutral wells].

**Q.** For `COc1ccccc1CSc1nc2c(c(=O)n(C)c(=O)n2C)n1C`, which max activation is on record?
**A.** Its max activation is -16.4%.

**Q.** Which max activation does the source give for `CC(=O)C(C)n1c(CN(C)Cc2ccccc2)nc2c1c(=O)n(C)c(=O)n2C` (configuration not stated) here?
**A.** Its max activation is 13.8% [at 11 µM, 100% = signal doubled over neutral wells].

**Q.** For `CCOC(=O)c1nn(-c2ccccc2)c2nc(Nc3ccccc3)cc(=O)n12`, which max activation is on record?
**A.** The max activation was -18.7% [at 0.0016 µM, 100% = signal doubled over neutral wells].

**Q.** Which max activation does the source give for `O=S(=O)(c1ccc(=S)[nH]c1)N1CCCCCC1` here?
**A.** Its max activation is 19.7%.

**Q.** With `Cc1ccc(C(=O)c2sc(Nc3ccccc3)c(C#N)c2N)cc1` as the molecule, how does the max activation read?
**A.** The max activation was -18.3% [at 0.005 µM, 100% = signal doubled over neutral wells].

**Q.** Which max activation does the source give for `Cc1ccc(C)c(OCC(=O)Nc2cc(NC(=O)COc3cc(C)ccc3C)cc(C(=O)O)c2)c1` here?
**A.** Its max activation is -27.7%.

**Q.** With `Cc1ccc(C)c(OCC(=O)NCC(C)(C)N2CCOCC2)c1` as the molecule, how does the max activation read?
**A.** Its max activation is -15.8% [at 0.015 µM, 100% = signal doubled over neutral wells].

**Q.** Which max activation does the source give for `CC(C)Cn1c(Cc2ccccc2)n[nH]c1=S` here?
**A.** The max activation was -12.9% [at 3.8 µM, 100% = signal doubled over neutral wells].

**Q.** For `Cc1ccc2nc(N/N=C/c3ccccc3C#N)nc(-c3ccccc3)c2c1`, which max activation is on record?
**A.** Its max activation is -36.1%.

**Q.** Which max activation does the source give for `COCc1[nH]nc2c1C(c1ccc(C)cc1)NC2=O` (configuration not stated) here?
**A.** Its max activation is 25.3%.

**Q.** Which max activation does the source give for `COc1ccc(S(=O)(=O)N2CCOCC2)cc1NC(=O)COc1ccccc1` here?
**A.** The max activation was -23.5%.

**Q.** For `CCOc1ccc(C(=O)OCC(=O)Nc2cc(C)on2)cc1OCC`, which max activation is on record?
**A.** Its max activation is 24%.

**Q.** With `CCOc1ccc(-c2noc(CCC(=O)NC)n2)cc1OCC` as the molecule, how does the max activation read?
**A.** The max activation was -18.4% [at 0.005 µM, 100% = signal doubled over neutral wells].

**Q.** With `O=C(Cn1cnc2sc(-c3ccccc3)cc2c1=O)NCCc1ccccc1` as the molecule, how does the max activation read?
**A.** The max activation was -13.9% [at 11 µM, 100% = signal doubled over neutral wells].

**Q.** With `Cc1sc2ncn(CC(=O)NCc3ccccc3)c(=O)c2c1C` as the molecule, how does the max activation read?
**A.** Its max activation is -22.8% [at 0.015 µM, 100% = signal doubled over neutral wells].

**Q.** Which max activation does the source give for `COc1ccc(C(C)=O)cc1Cn1cnc2c(cnn2C)c1=O` here?
**A.** Its max activation is -12.8% [at 0.015 µM, 100% = signal doubled over neutral wells].

**Q.** For `CCC(=O)Nc1cc2nn(-c3ccc(OC)cc3)nc2cc1C`, which max activation is on record?
**A.** The max activation was -15.9% [at 3.8 µM, 100% = signal doubled over neutral wells].

**Q.** Which max activation does the source give for `Cc1cc(-c2ccc(S(=O)(=O)N3CCN(C)CC3)s2)on1` here?
**A.** Its max activation is -22.5%.

**Q.** Which max activation does the source give for `OC(c1ccc(Cl)cc1)C(CN1CCOCC1)c1ccccc1` (configuration not stated) here?
**A.** The max activation was -24.5%.

**Q.** For `COC(=O)c1ccc(CNC(=O)CCc2c[nH]c3ccccc23)cc1`, which max activation is on record?
**A.** Its max activation is -13.7% [at 0.015 µM, 100% = signal doubled over neutral wells].

**Q.** With `C/C(=N/Oc1nc(C)cc(C)n1)c1ccc(F)cc1` as the molecule, how does the max activation read?
**A.** Its max activation is -10.7% [at 3.8 µM, 100% = signal doubled over neutral wells].

**Q.** For `COc1ccc(-n2c(O)cnc2Nc2nc(C)cc(C)n2)cc1OC`, which max activation is on record?
**A.** Its max activation is -16.8% [at 0.135 µM, 100% = signal doubled over neutral wells].

**Q.** For `CNc1cc(-c2ccc(OC)c(OC)c2)ncn1`, which max activation is on record?
**A.** The max activation was -15.3% [at 0.046 µM, 100% = signal doubled over neutral wells].

**Q.** For `CNc1ccc(-c2ccccc2OC)cn1`, which max activation is on record?
**A.** Its max activation is -9.32% [at 1.2 µM, 100% = signal doubled over neutral wells].

**Q.** With `O=C(NC1CCCC1)c1ccc(Cl)c(S(=O)(=O)N2CCOCC2)c1` as the molecule, how does the max activation read?
**A.** Its max activation is 23.2% [at 0.42 µM, 100% = signal doubled over neutral wells].

**Q.** For `Cc1ccccc1CSCc1ccc(C(=O)NCCCN2CCOCC2)o1`, which max activation is on record?
**A.** Its max activation is -12.1% [at 0.046 µM, 100% = signal doubled over neutral wells].

**Q.** Which max activation does the source give for `CCOc1ccc2oc(=O)cc(CN3CCOCC3)c2c1` here?
**A.** The max activation was 12.7%.

**Q.** Which max activation does the source give for `Cc1ccccc1-n1nc2c(c1NC(=O)c1cc3ccccc3oc1=O)CS(=O)(=O)C2` here?
**A.** Its max activation is 24.5% [at 3.8 µM, 100% = signal doubled over neutral wells].

**Q.** Which max activation does the source give for `CC(C)CC(=O)Nc1c2c(nn1-c1ccc(F)cc1)CS(=O)(=O)C2` here?
**A.** Its max activation is -20.4% [at 1.2 µM, 100% = signal doubled over neutral wells].

**Q.** With `c1ccc(CNc2nc(Oc3ccncc3)c3sccc3n2)cc1` as the molecule, how does the max activation read?
**A.** The max activation was 13.8% [at 11 µM, 100% = signal doubled over neutral wells].

**Q.** For `Cc1cc(Cl)ccc1-c1nc(NCc2ccccc2)nc2ccsc12`, which max activation is on record?
**A.** The max activation was -22.5% [at 11 µM, 100% = signal doubled over neutral wells].

**Q.** Which max activation does the source give for `C[C@@H]1CN([C@H](C)CO)C(=O)CCCn2cc(nn2)CO[C@H]1CN(C)S(=O)(=O)c1cccs1` here?
**A.** The max activation was -22.5% [at 11 µM, 100% = signal doubled over neutral wells].

**Q.** Which max activation does the source give for `C[C@@H]1CC2=C(C(=O)OC(C)(C)O2)[C@H](c2ccc(F)cc2)O1` here?
**A.** Its max activation is -20.8% [at 0.015 µM, 100% = signal doubled over neutral wells].

**Q.** Which max activation does the source give for `NC(=O)c1ccsc1NC(=O)COC(=O)CNC(=O)c1ccc(Cl)cc1` here?
**A.** The max activation was -11.2% [at 0.005 µM, 100% = signal doubled over neutral wells].

**Q.** With `CC1(C(=O)NCc2ccccc2)CN(S(C)(=O)=O)CC(=O)N1C1CC1` (configuration not stated) as the molecule, how does the max activation read?
**A.** The max activation was -10.6% [at 11 µM, 100% = signal doubled over neutral wells].

**Q.** With `CCN(CCC(=O)O)c1ccccc1` as the molecule, how does the max activation read?
**A.** The max activation was -16.1% [at 0.135 µM, 100% = signal doubled over neutral wells].

**Q.** Which max activation does the source give for `O=C(Cn1cc(C(F)(F)F)ccc1=O)NCC1CCCO1` (configuration not stated) here?
**A.** The max activation was -21% [at 0.015 µM, 100% = signal doubled over neutral wells].

**Q.** With `CC1=NS(=O)(=O)NC(C)(C)C1` as the molecule, how does the max activation read?
**A.** The max activation was 51.2% [at 0.42 µM, 100% = signal doubled over neutral wells].

**Q.** For `COc1ccc(CCNC(=O)COC(=O)c2cncc(Br)c2)cc1OC`, which max activation is on record?
**A.** Its max activation is -19.1%.

**Q.** Which max activation does the source give for `CCc1ccc(OCC(=O)NC(=S)Nc2ccc(C)cc2C)c(Br)c1` here?
**A.** Its max activation is -19.5% [at 0.046 µM, 100% = signal doubled over neutral wells].

**Q.** With `COCCN(CCOC)Cc1cc(=O)oc2cc(OC)c(Cl)cc12` as the molecule, how does the max activation read?
**A.** Its max activation is 13.5% [at 11 µM, 100% = signal doubled over neutral wells].

**Q.** With `O=C(COC(=O)C1CCC1)NC(=O)c1ccccc1` as the molecule, how does the max activation read?
**A.** The max activation was -14.8% [at 11 µM, 100% = signal doubled over neutral wells].

**Q.** For `Cc1ccc(OCC(=O)NC(C)c2ccccc2)cc1` (configuration not stated), which max activation is on record?
**A.** The max activation was 22.7% [at 0.005 µM, 100% = signal doubled over neutral wells].

**Q.** With `CN(C)C(=O)COC(=O)c1cccnc1Nc1ccccc1F` as the molecule, how does the max activation read?
**A.** The max activation was -17.2% [at 3.8 µM, 100% = signal doubled over neutral wells].

**Q.** Which max activation does the source give for `CN(C)N1C(N)=C(C#N)C(c2ccc(F)cc2)C2=C1CCCC2=O` (configuration not stated) here?
**A.** Its max activation is 30.5% [at 11 µM, 100% = signal doubled over neutral wells].

**Q.** For `CCOC(=O)Nc1ccc2c(c1)Sc1ccccc1N2C(=O)CCN1CCOCC1`, which max activation is on record?
**A.** The max activation was -19.4% [at 0.0016 µM, 100% = signal doubled over neutral wells].

**Q.** Which max activation does the source give for `CN1CCC(N(C)S(=O)(=O)c2ccc(NC(=O)COc3cccc(Cl)c3)cc2)CC1` here?
**A.** The max activation was -15.6%.

**Q.** For `O=C(N1CCOCC1)N1CCN(c2ccccn2)CC1`, which max activation is on record?
**A.** Its max activation is 26.8% [at 1.2 µM, 100% = signal doubled over neutral wells].

**Q.** For `CC(C)OCC(O)CN1CCC(Cc2ccccc2)CC1` (configuration not stated), which max activation is on record?
**A.** The max activation was -7.86% [at 0.005 µM, 100% = signal doubled over neutral wells].

**Q.** With `COc1ccc(CNC(=O)c2cnn3c(C(F)F)cc(C)nc23)cc1` as the molecule, how does the max activation read?
**A.** Its max activation is 24.2%.

**Q.** For `CC(=O)N1CCN(c2nnc(-c3ccccc3)c3ccccc23)CC1`, which max activation is on record?
**A.** Its max activation is -13.9% [at 0.005 µM, 100% = signal doubled over neutral wells].

**Q.** Which max activation does the source give for `CCOC(=O)c1c(C)[nH]c(C(=O)COC(=O)c2cnccn2)c1C` here?
**A.** Its max activation is 27%.

**Q.** Which max activation does the source give for `CCCCn1c(-c2ccncc2)nc2c1c(=O)[nH]c(=O)n2CC(C)C` here?
**A.** Its max activation is -13.3% [at 3.8 µM, 100% = signal doubled over neutral wells].

**Q.** For `COc1cc(OC)c(OC)cc1/C=N/n1c(C)nc2ccccc2c1=O`, which max activation is on record?
**A.** Its max activation is -20.7% [at 0.42 µM, 100% = signal doubled over neutral wells].

**Q.** With `CCCc1cc(NCC2CCCO2)n2c(nc3ccccc32)c1C#N` (configuration not stated) as the molecule, how does the max activation read?
**A.** The max activation was -13% [at 0.015 µM, 100% = signal doubled over neutral wells].

**Q.** With `O=C(Cc1ccsc1)NNC(=O)c1ccccc1Cl` as the molecule, how does the max activation read?
**A.** Its max activation is -13.6%.
